Data on eight compounds can be found in PubChem BioAssay (NCI).

Test in all cases: NCI-60 one-dose screen, 48 h (100 = growth as untreated, 0 = no growth, -100 = all killed)
Experiment [1] deals with MOLT-4 leukemia. The conditions noted are these: 10 µM.
Experiment [2] deals with SR leukemia. As to conditions: 10 µM.
For experiment [3], the system named is RPMI-8226 leukemia. The conditions noted are these: 10 µM.
Experiment [4] relates to OVCAR-8 ovarian. The conditions noted are these: 10 µM.
Experiment [5] deals with OVCAR-5 ovarian. As to conditions: 10 µM.
For experiment [6], the system named is OVCAR-4 ovarian. As to conditions: 10 µM.
Experiment [7] has as its system SK-OV-3 ovarian. As to conditions: 10 µM.
In experiment [8] the test system is IGROV1 ovarian. The conditions noted are these: 10 µM.
Experiment [9] relates to OVCAR-3 ovarian. As to conditions: 10 µM.
Experiment [10] concerns HS 578T breast. As to conditions: 10 µM.
The subject of experiment [11] is NCI/ADR-RES ovarian. As to conditions: 10 µM.
Experiment [12] concerns T-47D breast. The conditions noted are these: 10 µM.
Experiment [13] has as its system MDA-MB-435 melanoma. The conditions noted are these: 10 µM.
Experiment [14] relates to SW-620 colon. As to conditions: 10 µM.
Experiment [15] relates to MCF7 breast. As to conditions: 10 µM unless noted.
Experiment [16] deals with HCT-116 colon. As to conditions: 10 µM.
The test system of experiment [17] is KM12 colon. As to conditions: 10 µM.
For experiment [18], the system named is BT-549 breast. As to conditions: 10 µM.
In experiment [19] the test system is HCC-2998 colon. As to conditions: 10 µM.

“And” between values parts separate entries of the source, which are not always exact repeats. Equal entries are not always repeated. This is part of a sample that, as a whole, favours compounds with a hit. Of some 83,000 tested, about 20% had one in any assay.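 Step 1: grow cells in 96-well plates. Step 2: add test compound at a single concentration. Step 3: incubate 48 h. Step 4: record percent growth.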 The source made the active and inactive calls. Rule for the calls: active = growth percent below 10; inactive = the rest.

For the compound `O=[N+]([O-])/C=C/c1ccc(Cl)cc1[N+](=O)[O-]`, the growth in experiment [1] is 2.69% (active); in experiment [2], 4.94% (active); in experiment [3], -11.3% (active); in [4] it was 17.8% (inactive); in experiment [5] it was 75.2% (inactive); in experiment [6], 10% (active). Further, the growth was 99.2% (inactive) in experiment [7]; 17.8% (inactive) in [8]; -31.5% (active) in experiment [9]; -6.61% (active) in experiment [10]; 32.1% (inactive) in experiment [11]; -6.41% (active) in experiment [12]. Also, the growth was 76.8% (inactive) in experiment [13]; -90.2% (active) in experiment [14]; -69.2% (active) in experiment [15]; -100% (active) in experiment [16]; 29.1% (inactive) in [17].

With `Oc1ccccc1-c1ccccc1`, the growth is 90.1% (inactive) and 93.8% (inactive) in experiment [1]; 92% (inactive) and 87.9% (inactive) in experiment [2]; 98.7% (inactive) and 93.2% (inactive) in experiment [3]; 100% (inactive) and 98% (inactive) in [4]; 105% (inactive) and 109% (inactive) in [5]; 108% (inactive) and 104% (inactive) in experiment [6]. In addition, the growth in experiment [7] was 92.2% (inactive) and 102% (inactive); in [8], 97.9% (inactive) and 107% (inactive); in experiment [9], 103% (inactive) and 116% (inactive); in experiment [10], 104% (inactive) and 120% (inactive); in [11] it was 99.9% (inactive) and 110% (inactive); in experiment [12], 94% (inactive). The growth is 111% (inactive) and 96.9% (inactive) in experiment [18]; 107% (inactive) and 111% (inactive) in experiment [13]; 109% (inactive) and 103% (inactive) in [14]; 98.1% (inactive) and 94.1% (inactive) in [15]; 109% (inactive) and 96.6% (inactive) in experiment [16]; 102% (inactive) and 109% (inactive) in [17].

For the compound `O=C1CCC(=O)N1SC(Cl)(Cl)Cl`, the growth is 90.4% (inactive) in [1]; 95.2% (inactive) in experiment [2]; 108% (inactive) in [3]; 106% (inactive) in experiment [4]; 110% (inactive) in [5]; 110% (inactive) in experiment [6]. The growth in experiment [7] was 109% (inactive); in experiment [8] it was 92.6% (inactive); in [9] it was 122% (inactive); in [11], 110% (inactive); in experiment [12] it was 118% (inactive); in experiment [18] it was 104% (inactive). Further, the growth in [13] was 102% (inactive); in experiment [14], 100% (inactive); in [15], 97.2% (inactive); in experiment [16] it was 106% (inactive); in experiment [19] it was 103% (inactive); in experiment [17], 105% (inactive).

As to `O=C(CBr)Nc1ccccc1`, the growth in experiment [1] is 42.6% (inactive); in experiment [2], 48.1% (inactive); in [3], 100% (inactive); in experiment [4], 98% (inactive); in experiment [5] it was 128% (inactive); in experiment [6], 92.5% (inactive). Moreover, the growth in experiment [7] was 113% (inactive); in experiment [8], 106% (inactive); in [9], 98.3% (inactive); in experiment [10], 99.9% (inactive); in [11] it was 103% (inactive); in experiment [12] it was 92.6% (inactive). Moreover, the growth in experiment [18] is 87% (inactive); in experiment [13] it was 102% (inactive); in experiment [14] it was 59.9% (inactive); in [15], 68.6% (inactive); in experiment [16], 84.7% (inactive); in [17], 102% (inactive).

Consider `O=C(CBr)Nc1ccc(Cl)cc1`, for which the growth in experiment [1] was 20.7% (inactive); in experiment [2] it was -28.8% (active); in [3], 73.4% (inactive); in experiment [4] it was 96.6% (inactive); in experiment [5], 66.6% (inactive); in experiment [6], 89.2% (inactive). Also, the growth in [7] was 108% (inactive); in experiment [9], 68.9% (inactive); in experiment [10] it was 115% (inactive); in [11], 94.5% (inactive); in experiment [12], 67.8% (inactive); in experiment [18] it was 116% (inactive). Besides, the growth was 87% (inactive) in experiment [13]; 9.26% (active) in experiment [14]; 45% (inactive) in experiment [15]; 54.4% (inactive) in experiment [16]; 102% (inactive) in experiment [17].

As for `CCCCCCCC[N+]12CN3CN(CN(C3)C1)C2`, the growth is 120% (inactive) in experiment [1]; 92.7% (inactive) in experiment [2]; 90.1% (inactive) in experiment [3]; 101% (inactive) in [4]; 96.5% (inactive) in [5]; 99.2% (inactive) in [6]. The growth in experiment [7] was 103% (inactive); in experiment [8] it was 108% (inactive); in experiment [9] it was 97.9% (inactive); in experiment [10], 92.4% (inactive); in experiment [11], 98.9% (inactive); in [18], 94.4% (inactive). In addition, the growth in [13] is 95% (inactive); in experiment [14] it was 89.7% (inactive); in experiment [15] it was 91.4% (inactive); in experiment [16], 93.6% (inactive); in experiment [17], 98.4% (inactive).

Turning to `O=[N+]([O-])/C=C/c1ccc([N+](=O)[O-])cc1`, the growth was 47% (inactive) and 47.8% (inactive) in experiment [1]; 3.64% (active) and 20.5% (inactive) in experiment [2]; -51.5% (active) and 17.3% (inactive) in experiment [3]; 28% (inactive) and 92% (inactive) in experiment [4]; 71.7% (inactive) and 125% (inactive) in experiment [5]; 85.6% (inactive) and 86.6% (inactive) in experiment [6]. The growth in experiment [7] was 92.6% (inactive) and 110% (inactive); in experiment [8], -20.2% (active) and 66.6% (inactive); in experiment [9] it was -98.4% (active) and 36.6% (inactive); in experiment [10], -2.35% (active) and 93.8% (inactive); in experiment [11], 78.7% (inactive) and 85.8% (inactive); in experiment [12], 48.7% (inactive) and 57.1% (inactive). Further, the growth is -75.2% (active) and 88.7% (inactive) in experiment [18]; -48.9% (active) and 81.1% (inactive) in experiment [13]; -72.6% (active) and 12.2% (inactive) in [14]; -14.5% (active) and 23.1% (inactive) in [15]; -93% (active) and 48.4% (inactive) in experiment [16]; -54.2% (active) and 99.7% (inactive) in [17].

In the case of `COc1ccc2c(ccc3oc([N+](=O)[O-])cc32)c1`, the growth in experiment [1] is -19% (active); in experiment [2], -9.5% (active); in [3], 12.1% (inactive); in experiment [4], 0.0755% (active); in experiment [5] it was 9.85% (active); in experiment [6], 28.9% (inactive). In addition, the growth in [7] is -12.6% (active); in experiment [9], -13.9% (active); in experiment [10] it was -7.73% (active); in experiment [11], 2.89% (active); in experiment [12], 15.3% (inactive); in experiment [18], -35.1% (active). For the same compound, the growth in experiment [13] was -77% (active); in [14], 7.19% (active); in [15], 6.64% (active); in experiment [16], 4.98% (active); in [17], -5.99% (active).
